{"source": "paper PMC5540273", "about": "(PLoS ONE, 2017);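 note: KINOMEscan kinase panel screen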", "details_in_all_cases": "concentration: 1 μM,replicates: in singlicate; n = 1", "key": {"MTOR": {"tested_on": "MTOR"}, "MUSK": {"tested_on": "MUSK"}, "MYLK2": {"tested_on": "MYLK2"}, "MYLK4": {"tested_on": "MYLK4"}, "MYLK": {"tested_on": "MYLK"}, "MYO3A": {"tested_on": "MYO3A"}, "MYO3B": {"tested_on": "MYO3B"}, "NDR1": {"tested_on": "T1, NDR1", "T1 construct": "gene STK38"}, "NDR2": {"tested_on": "NDR2"}, "NEK10": {"tested_on": "NEK10"}}, "data": [{"smiles": "COc1ccc(Nc2nccc(N3CCC(NC(=O)c4cccc(C#N)c4)C3)n2)cc1", "note": "(stereo not shown) [GSK1379730]", "values": [{"measurement": "%Inh", "setting": "MTOR", "value": 10, "unit": "%"}, {"measurement": "%Inh", "setting": "MUSK", "value": 5, "unit": "%"}, {"measurement": "%Inh", "setting": "MYLK2", "value": 0, "unit": "%"}, {"measurement": "%Inh", "setting": "MYLK4", "value": 0, "unit": "%"}, {"measurement": "%Inh", "setting": "MYLK", "value": 0, "unit": "%"}, {"measurement": "%Inh", "setting": "MYO3A", "value": 0, "unit": "%"}, {"measurement": "%Inh", "setting": "MYO3B", "value": 0, "unit": "%"}, {"measurement": "%Inh", "setting": "NDR1", "value": 0, "unit": "%"}, {"measurement": "%Inh", "setting": "NDR2", "value": 0, "unit": "%"}, {"measurement": "%Inh", "setting": "NEK10", "value": 28, "unit": "%"}]}, {"smiles": "CC(C)c1nc(-c2cccc(NS(=O)(=O)c3ccccc3)c2)c(-c2ccnc(Nc3ccc4c(c3)CN(C)CC4)n2)s1", "note": "[GSK1649598]", "values": [{"measurement": "%Inh", "setting": "MTOR", "value": 0, "unit": "%"}, {"measurement": "%Inh", "setting": "MUSK", "value": 15, "unit": "%"}, {"measurement": "%Inh", "setting": "MYLK2", "value": 0, "unit": "%"}, {"measurement": "%Inh", "setting": "MYLK4", "value": 13, "unit": "%"}, {"measurement": "%Inh", "setting": "MYLK", "value": 13, "unit": "%"}, {"measurement": "%Inh", "setting": "MYO3A", "value": 48, "unit": "%"}, {"measurement": "%Inh", "setting": "MYO3B", "value": 0, "unit": "%"}, {"measurement": "%Inh", "setting": "NDR1", "value": 31, "unit": "%"}, {"measurement": "%Inh", "setting": "NDR2", "value": 0, "unit": "%"}, {"measurement": "%Inh", "setting": "NEK10", "value": 0, "unit": "%"}]}, {"smiles": "COc1cccc(CNC(=O)NC2CCN(c3ccnc(Nc4cc(OC)c(OC)c(OC)c4)n3)C2)c1", "note": "(stereo not shown) [GSK1379765]", "values": [{"measurement": "%Inh", "setting": "MTOR", "value": 31, "unit": "%"}, {"measurement": "%Inh", "setting": "MUSK", "value": 83, "unit": "%"}, {"measurement": "%Inh", "setting": "MYLK2", "value": 11, "unit": "%"}, {"measurement": "%Inh", "setting": "MYLK4", "value": 9, "unit": "%"}, {"measurement": "%Inh", "setting": "MYLK", "value": 20, "unit": "%"}, {"measurement": "%Inh", "setting": "MYO3A", "value": 27, "unit": "%"}, {"measurement": "%Inh", "setting": "MYO3B", "value": 0, "unit": "%"}, {"measurement": "%Inh", "setting": "NDR1", "value": 15, "unit": "%"}, {"measurement": "%Inh", "setting": "NDR2", "value": 0, "unit": "%"}, {"measurement": "%Inh", "setting": "NEK10", "value": 14, "unit": "%"}]}, {"smiles": "Cn1cc(-c2cccc3c(N)c(C(N)=O)nnc23)cn1", "values": [{"measurement": "%Inh", "setting": "MTOR", "value": 0, "unit": "%"}, {"measurement": "%Inh", "setting": "MUSK", "value": 3, "unit": "%"}, {"measurement": "%Inh", "setting": "MYLK2", "value": 0, "unit": "%"}, {"measurement": "%Inh", "setting": "MYLK4", "value": 81, "unit": "%"}, {"measurement": "%Inh", "setting": "MYLK", "value": 33, "unit": "%"}, {"measurement": "%Inh", "setting": "MYO3A", "value": 15, "unit": "%"}, {"measurement": "%Inh", "setting": "MYO3B", "value": 23, "unit": "%"}, {"measurement": "%Inh", "setting": "NDR1", "value": 8, "unit": "%"}, {"measurement": "%Inh", "setting": "NDR2", "value": 23, "unit": "%"}, {"measurement": "%Inh", "setting": "NEK10", "value": 48, "unit": "%"}]}, {"smiles": "Cn1ccc2ncnc(Oc3ccc(NC(=O)Nc4cccc(C(F)(F)F)c4)c(Cl)c3)c21", "values": [{"measurement": "%Inh", "setting": "MTOR", "value": 33, "unit": "%"}, {"measurement": "%Inh", "setting": "MUSK", "value": 94.6, "unit": "%"}, {"measurement": "%Inh", "setting": "MYLK2", "value": 21, "unit": "%"}, {"measurement": "%Inh", "setting": "MYLK4", "value": 5, "unit": "%"}, {"measurement": "%Inh", "setting": "MYLK", "value": 3, "unit": "%"}, {"measurement": "%Inh", "setting": "MYO3A", "value": 0, "unit": "%"}, {"measurement": "%Inh", "setting": "MYO3B", "value": 22, "unit": "%"}, {"measurement": "%Inh", "setting": "NDR1", "value": 17, "unit": "%"}, {"measurement": "%Inh", "setting": "NDR2", "value": 0, "unit": "%"}, {"measurement": "%Inh", "setting": "NEK10", "value": 0, "unit": "%"}]}, {"smiles": "C[C@@H]1CNc2c(sc3ccc4nc(-c5ccc(O)cc5)ccc4c23)C(=O)N1", "values": [{"measurement": "%Inh", "setting": "MTOR", "value": 0, "unit": "%"}, {"measurement": "%Inh", "setting": "MUSK", "value": 0, "unit": "%"}, {"measurement": "%Inh", "setting": "MYLK2", "value": 14, "unit": "%"}, {"measurement": "%Inh", "setting": "MYLK4", "value": 10, "unit": "%"}, {"measurement": "%Inh", "setting": "MYLK", "value": 65, "unit": "%"}, {"measurement": "%Inh", "setting": "MYO3A", "value": 22, "unit": "%"}, {"measurement": "%Inh", "setting": "MYO3B", "value": 93.2, "unit": "%"}, {"measurement": "%Inh", "setting": "NDR1", "value": 26, "unit": "%"}, {"measurement": "%Inh", "setting": "NDR2", "value": 0, "unit": "%"}, {"measurement": "%Inh", "setting": "NEK10", "value": 7, "unit": "%"}]}, {"smiles": "CN(c1ccccc1CNc1nc(Nc2ccc3c(c2)CC(=O)N3)ncc1C(F)(F)F)S(C)(=O)=O", "values": [{"measurement": "%Inh", "setting": "MTOR", "value": 21, "unit": "%"}, {"measurement": "%Inh", "setting": "MUSK", "value": 71, "unit": "%"}, {"measurement": "%Inh", "setting": "MYLK2", "value": 4, "unit": "%"}, {"measurement": "%Inh", "setting": "MYLK4", "value": 2, "unit": "%"}, {"measurement": "%Inh", "setting": "MYLK", "value": 0, "unit": "%"}, {"measurement": "%Inh", "setting": "MYO3A", "value": 0, "unit": "%"}, {"measurement": "%Inh", "setting": "MYO3B", "value": 0, "unit": "%"}, {"measurement": "%Inh", "setting": "NDR1", "value": 33, "unit": "%"}, {"measurement": "%Inh", "setting": "NDR2", "value": 12, "unit": "%"}, {"measurement": "%Inh", "setting": "NEK10", "value": 0, "unit": "%"}]}]}
